Compound activity as filed in PubChem.
Sampled rows, rich in hits. Any-hit rate of the full collection: about 6.7%.
C diff growth – C. difficile growth inhibitors, primary screen, HTS; Clostridium difficile clinical isolate growth, OD600, 24 h; stronger effect = lower value; growth activity, negative = inhibition, % at 16 µg/mL (by protocol); 0.25% of 86,000 active; AID 1259249, 2017;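 active means mean growth activity at or below -80% and every replicate also at or below -80%; inconclusive means mean at or below -80% but some replicate above -80%; inactive means mean growth activity above -80%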;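 further: 0% = DMSO wells and -100% = levofloxacin 16 µg/mL wells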
Pf Dd2 growth – P. falciparum Dd2 growth inhibitors, primary screen, SYBR Green fluorescence, single dose replicates; 72 h; stronger effect = lower value; AID 1159554, 2015; 2.3% of 94,000 active; activity change, % at 10 µM; in the data active means activity change below about -80%; inconclusive means no clear call, values can overlap the other calls
T cruzi growth-1 – T. cruzi intracellular proliferation inhibitors, primary screen, cell-based, beta-gal Tulahuen parasites, NIH3T3 host, luminescence; T. cruzi beta-gal in NIH3T3, GalScreen luminescence, 90 h; inhibition, % at 8.34 µM; AID 624255, 2012; 5.9% of 77,000 active;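 active means mean inhibition above about 93%, with at least 55% of replicates each passing it, limit read from the data, passing the limit was not always enough; inconclusive means only one of those two conditions holds; inactive means neither condition holds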
T cruzi growth-2 – T. cruzi intracellular proliferation inhibitors, confirmation, cell-based, NIH3T3 host, beta-gal parasite, luminescence, cherry-pick | shares compounds with T cruzi growth-1 | T. cruzi beta-gal in NIH3T3, GalScreen luminescence, 90 h | inhibition, % at 8.35 µM | 72% of 5,600 active;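 active means mean replicate inhibition above about 95% and at least 55% of replicates individually reaching it, limit read from the data; inconclusive means only one of the two criteria is met; inactive means neither criterion is met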
T cruzi growth-3 – inhibitors of intracellular T. cruzi replication, confirmation, NIH3T3 host cells, beta-gal parasites, cherry-pick, set 2. inhibition, % at 2.09 µM. T. cruzi beta-gal in NIH3T3, GalScreen luminescence, 90 h. 21% of 5,600 active. shares compounds with T cruzi growth-1;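 active means mean inhibition above about 95%, with at least 55% of replicates also reaching it, limit read from the data; inconclusive means meets just one of the two conditions; inactive means meets neither condition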;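 further: plate controls were neutral control median for no effect and positive control median for full effect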
NIH3T3 tox – cytotoxicity in mouse NIH/3T3 fibroblasts, confirmation, cytotoxicity control for T. cruzi proliferation inhibitor project, cell-based, cherry-pick, single point. shares compounds with T cruzi growth-1. NIH/3T3 viability, CellTiter-Glo ATP luminescence, 90 h. AID 651742, 2012. cytotoxicity (signal decrease), % at 8.35 µM. 14% of 5,600 active;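 active means mean signal decrease across replicates above about 35% based on untreated-well scatter, with enough replicates individually passing, limit read from the data; inconclusive means no rule stated though some were filed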;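 further: 0% = median of neutral control wells and 100% = median of positive control wells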
3T3 cytotox 2 – NIH/3T3 fibroblast cytotoxicity, confirmation, cytotoxicity control, cell-based, cherry-pick, single point, set 2 | shares compounds with T cruzi growth-1 | NIH/3T3 viability, CellTiter-Glo ATP luminescence, 90 h | inhibition, % at 24.9 µM | 56% of 5,600 active;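 active means mean loss of cell viability signal at or above a set limit, and enough replicates individually reaching it; inconclusive means meets only the mean limit or only the replicate share; inactive means meets neither condition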;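 further: 0% = median of neutral control wells and 100% = median of positive control wells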
An asterisk follows results filed as active.

CCc1csc(N2[C@H](C#N)[C@H](c3ccc(C#Cc4ccc(F)cc4)cc3)[C@H]2CO)n1 was read as C diff growth 17.7, Pf Dd2 growth -50.6 and T cruzi growth-1 93.5.
`COc1ccc(NC(=O)Nc2ccc3c(c2)C(=O)N([C@H](C)CO)C[C@H](C)[C@H](CN(C)CC2CCCCC2)OCCCC[C@H](C)O3)cc1` gave C diff growth -13.8, Pf Dd2 growth inconclusive and T cruzi growth-1 93.0.
For O=C(c1cccc(F)c1)N1CCCCN2[C@H](C1)[C@H](c1ccc(/C=C/c3ccccc3)cc1)[C@@H]2CO the results were C diff growth 8.9, Pf Dd2 growth 22.9, T cruzi growth-1 110.2*, T cruzi growth-2 inconclusive, T cruzi growth-3 12.7, NIH3T3 tox 7.1 and 3T3 cytotox 2 103.4*.
For C[C@@H]1CN([C@@H](C)CO)C(=O)Cc2cc(NS(C)(=O)=O)ccc2O[C@@H]1CN(C)Cc1ccc(C(=O)O)cc1 the results were C diff growth 3.0, Pf Dd2 growth 1.2 and T cruzi growth-1 27.0.
COc1ccccc1NC(=O)N1CCCCN2[C@H](C1)[C@H](c1ccc(-c3ccc(C)cc3)cc1)[C@@H]2CO was read as C diff growth 1.7, Pf Dd2 growth -48.1, T cruzi growth-1 112.8*, T cruzi growth-2 110.8*, T cruzi growth-3 73.1, NIH3T3 tox 15.6 and 3T3 cytotox 2 28.1*.
For C[C@@H]1CN([C@@H](C)CO)C(=O)c2cc(NC(=O)Cn3cnnn3)ccc2O[C@@H]1CN(C)C(=O)Nc1ccc2c(c1)OCO2 the results were Pf Dd2 growth -19.6 and T cruzi growth-1 -104.9.
For CCN1[C@@H]2Cn3c(ccc(/C=C/c4ccccc4)c3=O)[C@H]1[C@@H](C(=O)N1CCCCC1)[C@@H]2CO the results were T cruzi growth-1 169.5*, T cruzi growth-2 13.6, T cruzi growth-3 -41.0, NIH3T3 tox 10.1 and 3T3 cytotox 2 45.1*.
O=C(c1ccc(F)cc1)N1CC(=O)N2[C@H](C1)[C@H](c1ccc(-c3ccccc3)cc1)[C@@H]2CO was read as C diff growth -3.5 and Pf Dd2 growth -2.3.
`C[C@H](CO)N1C[C@H](C)[C@H](CN(C)C(=O)Nc2ccc(F)cc2)Oc2cc(-c3ccc(F)cc3)ccc2S1(=O)=O` gave Pf Dd2 growth -51.4, T cruzi growth-1 118.9*, T cruzi growth-2 104.5*, T cruzi growth-3 74.5, NIH3T3 tox 10.8 and 3T3 cytotox 2 56.0*.
`Cc1ccc(S(=O)(=O)N[C@@H]2CC[C@@H](CC(=O)NCCCN(C)C)O[C@@H]2CO)cc1` gave C diff growth 5.3, Pf Dd2 growth -13.5 and T cruzi growth-1 -21.5.
Screening C[C@H]1CN([C@@H](C)CO)S(=O)(=O)c2ccc(-c3cncnc3)cc2O[C@@H]1CN(C)Cc1ccccc1 returned C diff growth 0.9, Pf Dd2 growth -10.7, T cruzi growth-1 106.2*, T cruzi growth-2 inconclusive, T cruzi growth-3 100.4*, NIH3T3 tox 17.5 and 3T3 cytotox 2 31.0*.
For C[C@H]1CN([C@@H](C)CO)S(=O)(=O)c2ccc(C3=CCCC3)cc2O[C@H]1CN(C)C the results were C diff growth 1.3, Pf Dd2 growth 0.5 and T cruzi growth-1 -20.6.
For N#Cc1ccc(-c2ccc3c(c2)[C@@H]2[C@@H](CCN2C(=O)c2ccc(F)cc2)[C@@H](CO)N3)cc1 the results were C diff growth 29.0, Pf Dd2 growth 16.2 and T cruzi growth-1 24.0.
For C[C@H]1CN([C@@H](C)CO)C(=O)c2cccc(NS(=O)(=O)c3ccccc3)c2O[C@H]1CN(C)Cc1ccccc1 the results were C diff growth 0.0, Pf Dd2 growth -29.8 and T cruzi growth-1 58.0.
Screening C[C@@H]1CN([C@H](C)CO)C(=O)c2cc(NC(=O)Nc3ccccc3)ccc2O[C@@H](C)CCCCO[C@@H]1CN(C)Cc1ccc2c(c1)OCO2 returned C diff growth 19.4, Pf Dd2 growth -84.4*, T cruzi growth-1 inconclusive, T cruzi growth-2 86.6, T cruzi growth-3 92.2, NIH3T3 tox 93.9* and 3T3 cytotox 2 103.2*.
For O=C(C[C@H]1CC[C@H]2[C@@H](COC[C@@H](O)CN2C(=O)Nc2ccc(Cl)c(Cl)c2)O1)NCc1ccc(Cl)cc1 the results were C diff growth -68.5, Pf Dd2 growth 1.5 and T cruzi growth-1 87.8.
`O=C(Nc1cccc(F)c1)N1CC(=O)N2[C@@H](CO)[C@H](c3ccc(C#CC4CC4)cc3)[C@@H]2C1` gave C diff growth -21.7 and Pf Dd2 growth 8.6.
For CNC[C@@H]1Oc2ccc(NS(=O)(=O)c3ccc(C)cc3)cc2CC(=O)N([C@H](C)CO)C[C@H]1C the results were C diff growth 3.1, Pf Dd2 growth 16.2 and T cruzi growth-1 12.8.
CCc1csc(N2[C@H](C#N)[C@@H](c3ccc(-c4ccc(F)cc4)cc3)[C@@H]2CO)n1 was read as C diff growth 0.8, Pf Dd2 growth -11.6 and T cruzi growth-1 93.3.
C[C@H](CO)N1C[C@H](C)[C@@H](CN(C)Cc2cccnc2)Oc2cc(Br)ccc2S1(=O)=O was read as C diff growth -0.2, Pf Dd2 growth 4.4, T cruzi growth-1 111.1*, T cruzi growth-2 92.5, T cruzi growth-3 66.9, NIH3T3 tox -4.9 and 3T3 cytotox 2 39.5*.
`CN1CCN(C(=O)c2cc3c(c(-c4cccc(-c5ccc(C#N)cc5)c4)n2)[C@@H](CCO)N([S@](=O)C(C)(C)C)C3)CC1` gave Pf Dd2 growth 21.8 and T cruzi growth-1 36.7.
